# Calls of active or inactive are those of the source. No rule for the calls is given here.
# Molecular target: Pantothenate synthetase (Mycobacterium tuberculosis (strain ATCC 25618 / H37Rv)) (UniProt P9WIL5)
# Assay: Recombinant Mtb pantothenate synthetase (PanC) inhibitors, coupled enzyme, confirmatory (AID 375);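 also: 0% = full reaction with vehicle and 100% = no enzyme background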
# Conditions: coupled enzyme assay; at 10 µM, stronger effect = higher value
# Sequence of Pantothenate synthetase (Mycobacterium tuberculosis (strain ATCC 25618 / H37Rv)) (P9WIL5 whole entry, looked up): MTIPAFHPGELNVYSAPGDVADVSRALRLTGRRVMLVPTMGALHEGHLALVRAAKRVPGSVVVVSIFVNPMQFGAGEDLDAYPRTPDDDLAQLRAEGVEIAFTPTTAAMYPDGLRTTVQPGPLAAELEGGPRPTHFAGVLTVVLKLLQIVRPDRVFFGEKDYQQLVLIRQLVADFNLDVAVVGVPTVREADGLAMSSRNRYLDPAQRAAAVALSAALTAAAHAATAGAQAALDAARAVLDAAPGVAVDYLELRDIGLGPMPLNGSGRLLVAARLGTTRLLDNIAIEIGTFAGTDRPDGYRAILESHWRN
row,Structure (SMILES),inhibition
1,COc1ccc(NC(C)=O)cc1NC(=O)CN1CCN(c2ccccn2)CC1,0% (inactive)
2,CC(=O)Nc1c(-c2ccc(F)cc2)nc2ccccn12,0% (inactive)
3,Clc1cccc(-c2nnc(-c3ccccc3)o2)c1,0% (inactive)
4,Cc1nnc(SCc2nc3ccccc3s2)n1-c1ccccc1,3% (inactive)
5,CCOC(=O)/C(C#N)=C(/C)c1ccc(OC)cc1,0% (inactive)
6,O=C(Nc1cc(C(=O)N2CCCC2)ccc1N1CCCC1)c1ccccc1F,2% (inactive)
7,Cc1ccc2nc(CSc3nnc(-c4ccco4)n3-c3ccccc3)cc(=O)n2c1,4% (inactive)
8,CCN(CC)CCN1C(=O)c2oc3ccc(F)cc3c(=O)c2C1c1ccncc1 (stereo not given),0% (inactive)
9,O=C(Nc1nnc(CCN2CCCCC2)s1)C1CCCCC1,0% (inactive)
10,COC(=O)Cn1c(CN2CCOCC2)nc2c1c(=O)n(C)c(=O)n2C,0% (inactive)
11,CCCCc1ccc(NC(=O)C2CCCO2)cc1 (stereo not given),0% (inactive)
12,COc1ccc(Cn2c(-c3ccco3)nc3oc4ccccc4c(=O)c3c2=O)cc1,0% (inactive)
13,CCc1c(C(=O)N2CCOCC2)csc1C,0% (inactive)
14,CS(=O)(=O)c1ccc2nc(NC(=O)c3cccs3)sc2c1,0% (inactive)
15,CCN(CC)CCOC(=O)C1(C2CCCCC2)CCCCC1,0% (inactive)
16,Fc1cccc(-c2cc3nc4c(c(N5CCN(c6cnccn6)CC5)n3n2)CCCC4)c1,0% (inactive)
17,CC(C)(C)n1nnnc1C(c1cccs1)N1CCN(Cc2ccccc2)CC1 (stereo not given),12% (inactive)
18,COc1ccc(-c2n[nH]c(C)c2-c2ccc(Cl)cc2)c(O)c1OC,0% (inactive)
19,CCCC(=O)N(Cc1cc2ccccc2[nH]c1=O)c1ccccc1OC,2% (inactive)
20,NC(=O)c1cc(-c2ccccc2)nc(N2CCOCC2)n1,0% (inactive)

row,Structure (SMILES),inhibition
1,Cc1ccccc1Cn1c(=O)c2c(nc3n2CCCN3Cc2ccccc2)n(C)c1=O,0% (inactive)
2,Cc1ccc(S(=O)(=O)Nc2nc3ccccc3nc2NCc2ccco2)cc1,3% (inactive)
3,O=C(OCC(=O)N1CCCC1)c1ccccc1OCc1ccccc1,0% (inactive)
4,CC(C)(C)Nc1nc(OCC(F)(F)F)nc(OCC(F)(F)F)n1,0% (inactive)
5,COc1ccc(Cl)cc1S(=O)(=O)N1CCN(c2ccc(F)cc2)CC1,0% (inactive)
6,Cc1cc(OCC(=O)N2CCCC2)cc(C)c1Cl,2% (inactive)
7,Cc1cccc(-n2ncc3c(NCc4cccs4)ncnc32)c1,0% (inactive)
8,O=C(O)c1ccc2c3c(ncnc13)-c1ccccc1C2=O,1% (inactive)
9,CCOc1nc(-c2ccncc2)nc2ccccc12,0% (inactive)
10,CCOC(=O)c1cc2sc(C)cc2n1CC(=O)NCc1ccc(F)cc1,2% (inactive)
11,O=C(NCc1ccco1)c1cccc(S(=O)(=O)N2CCCCC2)c1,0% (inactive)
12,N#CC1=C(N)SC(N)=C(C#N)C1CCc1ccccc1,8% (inactive)
13,Cc1nnc(N2C(=O)c3oc4ccccc4c(=O)c3C2c2ccco2)s1 (stereo not given),2% (inactive)
14,O=C1CCNc2cc3ccccc3cc21,3% (inactive)
15,O=C1CC(c2ccsc2)c2cc3c(cc2N1)OCCO3 (stereo not given),0% (inactive)
16,Cc1ccc(S(=O)(=O)N2CCN(C(=O)CSc3nc4ccccc4c(=O)[nH]3)CC2)c(C)c1,2% (inactive)
17,O=C(NCCc1c[nH]c2ccccc12)c1ccc(S(=O)(=O)NCc2ccco2)cc1,0% (inactive)
18,C=CCn1c(SCn2nnc3ccccc3c2=O)nnc1-c1ccc(Br)cc1,2% (inactive)
19,O=C1CC(c2ccccc2)n2nc(NC(=O)c3ccccn3)nc2N1 (stereo not given),0% (inactive)
20,CCOC(=O)N1CCC(NC(=O)C2CCN(S(=O)(=O)c3cccc4cccnc34)CC2)CC1,0% (inactive)

# Source: PubChem BioAssay
